Here are results for 36 compounds from PubChem BioAssay.

Structures are written as SMILES.

For this test, the system named is Fibrinogen (Alexa647-labelled). The experiment in a line: fibrinogen binders on compound microarrays, profiling panel, artefact control for SMM control-protein annotation, biochemical, small-molecule microarray, 635/667 nm fluorescence (AID 1131).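 Further: z-score merges 667 nm fluorescence with per-spot signal-to-noise over triplicate slides.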 The settings on record: fibrinogen-A647 binding fluorescence, higher = more signal.
In turn, `O=[N+]([O-])c1ccc(C[n+]2ccc3ccc(O)cc3c2)o1` registered a composite z-score of 0.596. To `O=C1O[C@@H](c2ccccc2)[C@@H](c2ccccc2)N2[C@@H](c3ccccc3OCCO)[C@]3(C(=O)Nc4ccc(C#CC5=CCCCC5)cc43)[C@@H](C(=O)O)[C@H]12` belongs 0.934; to `CCC#CCN(Cc1ccccc1Br)[C@H](/C=C/c1ccccc1)[C@@H](O)Cc1ccccc1`, -0.58. As to `COCCOC(=O)N1C(=O)[C@@]2(c3cc(C#CC4(O)CCCCCC4)ccc31)[C@H](C(=O)N1CCCCCCC1)[C@H]1C(=O)O[C@H](c3ccccc3)[C@H](c3ccccc3)N1[C@@H]2c1ccc(O)cc1`, the composite z-score stood at 0.72. `C[N+](C)(C)CCCCNC(=O)[C@@H]1C[C@@H]2C(=O)N3CCC[C@H]3C(=O)N2[C@@H]1c1cccc(OCCO)c1`: the composite z-score was -0.181. For the compound `C=CCN1C(=O)[C@]2(O[C@H](CCn3cc(CCO)nn3)[C@@H]([Si](C)(C)c3ccc(OC)cc3)[C@@H]2C)c2cc(NC(=O)c3ccc(OC)cc3)ccc21`, the composite z-score was determined as 0.708. As for `CO[C@H]1COC(=O)[C@@H](Cc2ccccc2)NC(=O)[C@@H](C)COC(=O)CC=C[C@@H]1C`, the composite z-score was -0.277. In the case of `O=C1C2C=CC(C(O)c3ccccc3)N(n3cnnc3)C2C(=O)N1Cc1ccccc1` (stereo unspecified), the composite z-score came out at 0.249. As for `C=C(COC)/C(=C/C[C@@H](OC(=O)c1ccncc1)c1ccc(OCCO)cc1)c1cc(C(=O)OC)ccc1OC`, the composite z-score amounted to 0.791. In the case of `O=C1C[C@@](C(=O)NCCN2CCOCC2)(c2ccc([N+](=O)[O-])cc2)[C@@H](c2ccc(CO)cc2)N1C1CCCCC1`, the composite z-score amounted to 0.63. Consider `COc1ccc(NN2C(C(O)c3cc(OC)c(OC)c(OC)c3)C=CC3C(=O)N(C4CCCCC4)C(=O)C32)cc1` (stereo unspecified), for which the composite z-score was 0.965. Regarding `C=C(C)[C@@H]1CC=C(C(O)C2C=CC3C(=O)NC(=O)C3N2Nc2ccccn2)CC1` (stereo partly specified), the composite z-score came to 1.02.

In turn, `O=C1OCCC/C=C\[C@H]2OC34C=CCN(CCN5CCOCC5)C(=O)[C@H]3N(CCCCCO)C(=O)[C@@H]4C12` (stereo partly specified) gave a composite z-score of -1.25. The compound `NC(=O)NCC#Cc1ccc2c(c1)[C@]1(C(=O)N2)[C@H](C(N)=O)[C@H]2C(=O)O[C@H](c3ccccc3)[C@H](c3ccccc3)N2[C@@H]1c1ccccc1OCCO` gave a composite z-score of 0.543. `COc1ccc([Si](C)(C)[C@H]2[C@H](CCO)O[C@@]3(C(=O)N(Cc4ccccc4)c4ccc(N5C(=O)c6cccc7cccc5c67)cc43)[C@@H]2C)cc1`: the composite z-score is -0.603. The same measure for `CN(C)c1ccc(C(O)C2C=CC3C(=O)NC(=O)C3N2Nc2ccc(Cl)cc2Cl)cc1` (stereo unspecified): 0.762; for `COC(=O)C(CC#Cc1ccc2c(c1)[C@]1(C(=O)N2)[C@H](C(=O)N2CCCCCCC2)[C@H]2C(=O)O[C@H](c3ccccc3)[C@H](c3ccccc3)N2[C@@H]1c1ccc(O)cc1)C(=O)OC`: -2.05; for `C=CCNC(=O)[C@@H]1[C@H]2C(=O)O[C@H](c3ccccc3)[C@H](c3ccccc3)N2[C@H](c2ccc(OCCO)cc2)[C@@]12C(=O)N(C(=O)OCCOC)c1ccc(C#CC3(O)CCCCCC3)cc12`: 0.827. `CC(C)[Si]1(C(C)C)O[C@@H](c2ccccc2)c2cc(C3CC3)nc(-c3ccc(Oc4ccccc4)cc3)c21`: the composite z-score is -0.812. For the compound `[N-]=[N+]=NCc1ccccc1C[C@]1(C(=O)N2CCCCC2)N=C(c2ccc(OCCCO)cc2)O[C@H]1c1ccccc1CN=[N+]=[N-]`, the composite z-score came out at 0.947.

In the case of `Cc1ccc(N2C(=O)c3ccccc3[C@@H](C(=O)NCC(F)(F)F)[C@@H]2c2ccc(CO)cc2)nc1`, the composite z-score is -1.4. Regarding `CC(C)N1CC=CC23O[C@@H]4/C=C\CCCOC(=O)C4[C@H]2C(=O)N(CCO)[C@@H]3C1=O` (stereo partly specified), the composite z-score is -0.508. For `O=C(NCC(F)(F)F)[C@@H]1c2ccccc2C(=O)N(Cc2ccccc2Cl)[C@H]1c1ccc(CO)cc1`, the composite z-score is -0.81.

As to `C=CCNC(=O)[C@H]1[C@@H]2C(=O)O[C@@H](c3ccccc3)[C@@H](c3ccccc3)N2[C@@H](c2ccccc2OCCO)[C@]12C(=O)N(C(=O)OCCOC)c1ccc(C#CCC(C(=O)OC)C(=O)OC)cc12`, the composite z-score was 0.709.

As for `C[C@@H]1C=CCC(=O)OC[C@H]2O[C@@H](C=C[C@@H]2O)[C@H](C)C=CCC(=O)OC[C@H]2O[C@H]1C=C[C@@H]2O`, the composite z-score was -0.282. In the case of `Cc1ccc(S[C@]2(C(=O)NCCN3CCOCC3)CC(=O)N(C3Cc4ccccc4C3)[C@@H]2c2ccc(CO)cc2I)cc1`, the composite z-score turned out to be 0.0025. For the compound `CC(C)CNC(=O)[C@@]1(C)c2ccccc2C(=O)N(Cc2ccc(OC(F)(F)F)cc2)[C@H]1c1ccc(CO)cc1`, the composite z-score is -0.0439.

`CO[C@H]1COC(=O)CC=C[C@@H](C)COC(=O)[C@@H](C)NC(=O)CC=C[C@@H]1C` yielded a composite z-score of -0.943.

`C=C[C@H](OC)[C@@H](OC(=O)Nc1ccc(SC)cc1)c1ccc(O)c(F)c1` displayed a composite z-score of 0.756. In turn, `[N-]=[N+]=NCc1ccccc1C[C@@]1(C(=O)N2CCOCC2)N=C(c2ccc(OCCCO)cc2)O[C@@H]1c1ccccc1N=[N+]=[N-]` came in with a composite z-score of 0.9. Take `[N-]=[N+]=NCc1ccccc1C[C@@]1(C(=O)O)N=C(c2ccc(OCCCO)cc2)O[C@@H]1c1ccccc1N=[N+]=[N-]`: the composite z-score came out at 1.02. For the compound `CSCC[C@@H]1NC(=O)CC=C[C@@H](C)COC(=O)[C@H](CCSC)NC(=O)CC=C[C@@H](C)COC1=O`, the composite z-score was determined as 0.017. As for `C=C(COC)/C(=C/C[C@@H](OC(C)=O)c1cccc(OCCO)c1)c1cc(C(=O)OC)ccc1OC`, the composite z-score was -1.09. To `CCOC(=O)C[C@H]1[C@H](OC(=O)c2cc3ccccc3oc2=O)[C@@H](NC(=O)C2CCCCC2)c2cc(OCCCO)ccc2N1C(=O)c1ccc2ccccc2n1` belongs 0.443; to `C=C(COC)C(=O)CC[C@H](OC(=O)c1ccccc1-c1ccccc1C(=O)O)c1cccc(OCCO)c1`, -0.46.

Take `C=CC[C@]1(C(=O)OC)N=C(c2ccc(OCCCO)cc2)O[C@H]1c1ccccc1CN=[N+]=[N-]`: the composite z-score was -0.268.
